Test results from the supplement of paper PMC6522484.
± gives the standard deviation of the averaged measurements.

Legend:
[1] = tested on: DLD1; experiment: cell viability (CellTiter-Glo) relative to plate median (fraction of plate median); higher = more viable cells; conditions: 5 µM; treatment time 24 h; reporter: 7TFP
How it was run: (§1)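 Two independent replicates were averaged for each reported value. Library compounds were applied at a final 5 µM for 24 h to colorectal cancer cell lines stably expressing lentiviral TCF/Wnt firefly luciferase reporters. Firefly luciferase or CellTiterGlo luminescence from each well was normalised to the plate median.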

[2] = tested on: HCT116; experiment: as above; conditions: 5 µM; treatment time 24 h; reporter: TCF4/Wnt
How it was run: as §1

[3] = tested on: SW480; experiment: as above; conditions: 5 µM; treatment time 24 h; reporter: 7TFP
How it was run: as §1

[4] = tested on: DLD1; experiment: TCF/Wnt firefly luciferase reporter signal relative to plate median (fraction of plate median); higher = higher Wnt reporter signal; conditions: 5 µM; treatment time 24 h; reporter: 7TFP
How it was run: as §1

[5] = tested on: SW480; experiment: as above; conditions: 5 µM; treatment time 24 h; reporter: 7TFP
How it was run: as §1

| SMILES | cell viability [1] | cell viability [2] | cell viability [3] | TCF/Wnt firefly luciferase reporter signal [4] | TCF/Wnt firefly luciferase reporter signal [5] |
| --- | --- | --- | --- | --- | --- |
| CCCCN(CCCC)CCCOC(=O)c1ccc(N)cc1 | 0.877 ± 0.033 | 0.92 ± 0.13 | 0.954 ± 0.053 | 1.11 ± 0.014 | 0.993 ± 0.011 |
| Cc1nc(C)c(Cl)c(O)c1Cl | 1.1 ± 0.099 | 1.03 ± 0.11 | 1.004 ± 0.0085 | 0.99 ± 0.029 | 0.917 ± 0.059 |
| N[C@@H](Cc1ccc(O)c(O)c1)C(=O)O | 1.075 ± 0.0071 | 1.03 ± 0.064 | 0.99 ± 0.071 | 1.01 ± 0.04 | 1.09 ± 0.042 |
| OC[C@H]1O[C@H]([S-])[C@H](O)[C@@H](O)[C@@H]1O.[Au+] | 0.945 ± 0.21 | 0.921 ± 0.019 | 1.11 ± 0.021 | 0.891 ± 0.12 | 0.265 ± 0.088 |
| O=C(O)c1cc2cc(F)ccc2[nH]1 | 1.02 ± 0.053 | 1.115 ± 0.0071 | 1.07 ± 0.085 | 0.963 ± 0.0057 | 1.08 ± 0.085 |
| NC(N)=Nc1nc(CSCC/C(N)=N/S(N)(=O)=O)cs1 | 1 ± 0.083 | 1.01 ± 0.028 | 0.916 ± 0.054 | 1.12 ± 0.092 | 1.11 ± 0.035 |
| Cc1c(C)c2c(c(C)c1O)CCC(C)(CCCC(C)CCCC(C)CCCC(C)C)O2 (stereo not drawn) [alpha-TOCHOPHEROL] | 0.963 ± 0.012 | 0.97 ± 0.085 | 1.01 ± 0.017 | 1.07 ± 0.014 | 1.01 ± 0.16 |
| CC1=C(CC(=O)O)c2cc(F)ccc2/C1=C\c1ccc([S+](C)[O-])cc1 (stereo not given) | 0.941 ± 0.028 | 0.901 ± 0.018 | 0.949 ± 0.1 | 1.03 ± 0.23 | 1.03 ± 0.12 |
| COc1ccc(C(=O)c2ccccc2O)c(O)c1 | 0.953 ± 0.022 | 0.977 ± 0.0028 | 0.952 ± 0.016 | 1.16 ± 0.042 | 1.06 ± 0.057 |
| CC(=O)Oc1cc(-c2coc3cc(OC(C)=O)c(OC(C)=O)c(OC(C)=O)c3c2=O)cc(OC(C)=O)c1OC(C)=O | 1 ± 0.015 | 1.09 ± 0.2 | 0.998 ± 0.018 | 1.09 ± 0.17 | 0.95 ± 0.1 |
| CCCCOc1ccc(OCCCN2CCOCC2)cc1 | 0.904 ± 0.086 | 0.976 ± 0.077 | 0.975 ± 0.011 | 0.993 ± 0.11 | 1.06 ± 0.014 |
| CC[C@H](C)[C@H](N)C1=N[C@H](C(=O)N[C@@H](CC(C)C)C(=O)N[C@H](CCC(=O)O)C(=O)N[C@H](C(=O)N[C@H]2CCCCNC(=O)[C@H](CC(N)=O)NC(=O)[C@@H](CC(=O)O)NC(=O)[C@H](Cc3cnc[nH]3)NC(=O)[C@@H](Cc3ccccc3)NC(=O)[C@H]([C@@H](C)CC)NC(=O)[C@@H](CCCN)NC2=O)[C@@H](C)CC)CS1 | 1.05 ± 0.05 | 1.03 ± 0.021 | 0.992 ± 0.04 | 1.03 ± 0.042 | 1.03 ± 0.021 |
| COc1ccc(-c2cc(=O)c3ccccc3o2)cc1 | 1 ± 0.066 | 0.983 ± 0.11 | 1.03 | 1.28 ± 0.12 | 1.13 ± 0.18 |
| CNC1(C)C2CCC(C2)C1(C)C (stereo not given) | 0.844 ± 0.018 | 0.972 ± 0.11 | 0.924 ± 0.038 | 1.05 ± 0.021 | 0.904 ± 0.054 |
